# Results as given in the supplement of paper PMC6555819.
# System: PPARg:RXRa (NR concentration 180 nM, RXRa partner concentration 90 nM)
# Assay: PBM binding z-score (relative to random genomic background probes); higher = stronger binding; sequences stand for … in GC…GCGATTGACAGCGTAGAATGAAGG
# Outline: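 Binding buffer was PBS pH 7.4 with 2% milk, 0.02% Triton X-100, 1 mM DTT, 0.2 mg/mL BSA and 0.4 mg/ml salmon testes DNA. In it, ligand-free nuclear receptor dimers were incubated 1 h on custom Agilent 4×180K protein-binding microarrays carrying double-stranded probes. Antibodies against each partner (one per run) detected binding, and z-scores were calculated against random background probes after regression normalization of scanned fluorescence.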
row,Sequence,PBM binding z-score
1,TTACCAAGGAGAAAGGTCGTTGATGCACGCCTTG,2.36
2,GCTATTAGTTGAAAGGGCATCCGAATGATTCTCG,2.35
3,ATATGTGGGTTAAGGGTCATTCAGGTTGGTTCGC,11.6
4,TAGCCTAGGTCATGCGGGCCGGTATAGTGTCGGC,1.89
5,ATCTCTAGGTAAAGATAGTTCGGTGAATGCAAAT,0.266
6,TAGTCTAGGTCAGATCGGGCCAGTATACGCTATA,2.36
7,AGTCAAAGTTCAGGACGAGGTAACGTCAAGCACG,4.43
8,TCTGCTAGGTCAACGCTGGTCAGCTAATCTGCTA,2.09
9,TCTTGTAGACCAGCAGGTTAAGAAAGCTGGCCAA,-0.5
10,CCTAGTTGGTTAGGAGGTCACACACCGGATATGA,2.54
11,TCTCGGAGGACACGAAGGTCAGAGTTTTCCAGAG,0.436
12,GCTTACGGGTCAAAGGTTATAGGATGAATAGAAT,11.4
13,TCTTGTATATCAAAGGTTAAGAAAGCCGAAGCCT,6
14,CGTCCAAGGTTAATGCTAGGTCAGTGAAAGCATT,0.161
15,CGAACTAGGTCATCGACAGGACAGTGAATAGTAA,8.03
16,CCATACAGGTGAGAAGGTAACTCAGCCTCGATTA,1.03
17,CAAATTAGGTCAAGAGGTCAAAGTCCGCTTCCCG,9.93
18,TCATATAGGTAATACGGGTGAAAGTCGGCATCTA,1.31
